This passage reports z-score results from PubChem BioAssay.

For this test, the target named is NADPH oxidase 5 (Homo sapiens) (UniProt Q96PH1). The test can be described thus: NOX5-dependent H2O2 signal modulators, primary screen, NOX inhibitor project, cell-based, HEK293-NOX5, Amplex Red fluorescence (AID 1161). The settings on record: HEK293-NOX5, ionomycin, 45 min, higher = more signal.
Sequence of NADPH oxidase 5 (Homo sapiens) (Q96PH1 whole entry, looked up): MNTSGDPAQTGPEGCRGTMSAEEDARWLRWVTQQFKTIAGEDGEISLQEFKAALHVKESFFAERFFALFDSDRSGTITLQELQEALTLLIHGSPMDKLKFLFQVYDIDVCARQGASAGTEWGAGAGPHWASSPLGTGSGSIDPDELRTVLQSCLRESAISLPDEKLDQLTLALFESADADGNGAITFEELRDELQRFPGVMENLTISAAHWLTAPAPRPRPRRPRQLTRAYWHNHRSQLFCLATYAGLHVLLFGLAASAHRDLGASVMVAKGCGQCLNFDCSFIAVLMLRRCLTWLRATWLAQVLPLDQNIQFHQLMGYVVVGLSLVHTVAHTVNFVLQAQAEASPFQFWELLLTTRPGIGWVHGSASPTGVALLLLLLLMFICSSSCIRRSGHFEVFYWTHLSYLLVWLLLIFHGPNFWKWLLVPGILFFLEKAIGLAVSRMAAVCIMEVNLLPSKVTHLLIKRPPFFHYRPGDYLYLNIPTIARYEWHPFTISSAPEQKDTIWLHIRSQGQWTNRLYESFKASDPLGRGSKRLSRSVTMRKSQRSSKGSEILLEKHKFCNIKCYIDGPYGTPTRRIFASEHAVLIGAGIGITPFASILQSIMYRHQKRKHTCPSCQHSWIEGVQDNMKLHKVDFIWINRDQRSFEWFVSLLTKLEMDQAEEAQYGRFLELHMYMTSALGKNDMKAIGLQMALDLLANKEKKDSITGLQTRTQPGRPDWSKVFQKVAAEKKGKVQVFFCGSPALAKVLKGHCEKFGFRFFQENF
For the compound `COc1ccc([Si](C)(C)[C@@H]2[C@@H](CCO)O[C@]3(C(=O)N(Cc4cccc(N5CCOC5=O)c4)c4ccccc43)[C@H]2C)cc1`, the z-score was 1.98. The value for `CCOC(=O)C1=CC[C@H]2C(=O)N(c3ccccc3)C(=O)[C@@H]12` was -2.36. Take `CCOC(=O)C[C@H]1[C@H](OC(=O)c2ccc(C(=O)c3ccccc3)cc2)[C@@H](NC(=O)Cc2ccc(OC)cc2)c2cc(OCCCO)ccc2N1C(=O)c1ccc2ccccc2n1`: the z-score is 1.53. The value for `COC(=O)[C@@]1(Cc2ccc(F)cc2)[C@H]2c3cc(C(=O)N(C)C)n(Cc4cc(C)n(C)n4)c3C[C@H]2CN1C(=O)c1ccccc1` was -0.329; that for `CCCC[C@@H]1C[C@H]1[C@@H](NC(=O)c1cccnc1)c1ccc(Cl)cc1` was 0.715; that for `[N-]=[N+]=Nc1ccccc1C[C@@]1(C(=O)N2CCCCC2)N=C(c2ccc(OCCCO)cc2)O[C@@H]1c1ccccc1N=[N+]=[N-]` was -0.801. `C=CCC(OC(C)=O)[C@@H]1[C@@H](N(Cc2ccc(-c3cccc(C(F)(F)F)c3)o2)C(=O)c2cccc3ccccc23)c2cc(OCCCO)ccc2N1C(=O)Cc1ccc2ccccc2c1` (stereo partly specified): the z-score is -1.04. `CCCCN1CC=CC23O[C@@H]4C=CCOC(=O)[C@@H]4[C@H]2C(=O)N(CCCCCCO)[C@@H]3C1=O` (stereo partly specified) registered a z-score of 1.63. The value for `O=C1C2C=CC(C(O)C=Cc3ccc([N+](=O)[O-])cc3)N(n3cnnc3)C2C(=O)N1Cc1ccccc1` (stereo unspecified) was -0.3. In turn, `O=C1[C@H]2C=C(Br)[C@H](C[C@@H]2OCCCCCCO)[C@@]12CO2` came in with a z-score of -0.292. The value for `CCCCCCCCCCC(O)C1C=CC2C(=O)NC(=O)C2N1Nc1ccc(Cl)cc1Cl` (stereo unspecified) was -0.838.
